# Results reported in PubChem BioAssay (NCATS).
# Where “and” joins values, the source holds several entries; their conditions need not be identical. Equal entries are not always repeated. Records with an inconclusive call do not appear. Where a call stands in place of a potency, no number is given. Calls of active or inactive are those of the source. Unless noted, the call rests on the fitted dose curve; in most records, active means well fitted inhibition curve with a large enough effect; inconclusive means small, poorly fitted or top-dose-only effect; inactive means flat fitted curve, though single readings scatter.
# Key:
# [1] = molecular target: DNA dC->dU-editing enzyme APOBEC-3G (Homo sapiens) (UniProt Q9HC16); assay: qHTS for inhibitors of Vif-A3G interactions: Validation (AID 588379); conditions: Vif-A3G protein interaction assay; series mostly up to 46.1 µM
# Sequence of DNA dC->dU-editing enzyme APOBEC-3G (Homo sapiens) (Q9HC16 whole entry, looked up): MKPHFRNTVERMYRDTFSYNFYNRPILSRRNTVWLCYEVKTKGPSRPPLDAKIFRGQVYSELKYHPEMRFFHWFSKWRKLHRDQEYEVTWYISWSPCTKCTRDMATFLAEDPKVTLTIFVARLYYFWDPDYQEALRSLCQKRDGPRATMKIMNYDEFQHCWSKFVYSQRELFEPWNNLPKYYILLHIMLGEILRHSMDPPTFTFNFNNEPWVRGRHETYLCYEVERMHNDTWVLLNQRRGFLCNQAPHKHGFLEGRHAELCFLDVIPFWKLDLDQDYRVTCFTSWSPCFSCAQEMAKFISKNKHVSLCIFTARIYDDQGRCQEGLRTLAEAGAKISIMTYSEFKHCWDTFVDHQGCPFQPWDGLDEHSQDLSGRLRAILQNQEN
# Method in brief: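 HeLa cells stably expressing Vif and A3G-eYFP, 700 cells/well, incubated overnight at 37 deg C, then exposed to compound overnight at 37 deg C. Inhibition of Vif-mediated degradation read as increased yellow fluorescence (Ex 488/Em 500-530) by laser-scanning cytometry.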
# [2] = molecular target: Ubiquitin carboxyl-terminal hydrolase 1 (Homo sapiens) (UniProt O94782); assay: Inhibitors of USP1/UAF1: Pilot qHTS (AID 504865); conditions: purified USP1/UAF1, Ub-rhodamine cleavage fluorescence; series mostly up to 114 µM;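 further: rhodamine fluorescence freed from ubiquitin-rhodamine substrate followed over time; top concentration of the series differs between compounds; nearly all actives have a fitted effect of over 35% in size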
# Sequence of Ubiquitin carboxyl-terminal hydrolase 1 (Homo sapiens) (O94782 whole entry, looked up): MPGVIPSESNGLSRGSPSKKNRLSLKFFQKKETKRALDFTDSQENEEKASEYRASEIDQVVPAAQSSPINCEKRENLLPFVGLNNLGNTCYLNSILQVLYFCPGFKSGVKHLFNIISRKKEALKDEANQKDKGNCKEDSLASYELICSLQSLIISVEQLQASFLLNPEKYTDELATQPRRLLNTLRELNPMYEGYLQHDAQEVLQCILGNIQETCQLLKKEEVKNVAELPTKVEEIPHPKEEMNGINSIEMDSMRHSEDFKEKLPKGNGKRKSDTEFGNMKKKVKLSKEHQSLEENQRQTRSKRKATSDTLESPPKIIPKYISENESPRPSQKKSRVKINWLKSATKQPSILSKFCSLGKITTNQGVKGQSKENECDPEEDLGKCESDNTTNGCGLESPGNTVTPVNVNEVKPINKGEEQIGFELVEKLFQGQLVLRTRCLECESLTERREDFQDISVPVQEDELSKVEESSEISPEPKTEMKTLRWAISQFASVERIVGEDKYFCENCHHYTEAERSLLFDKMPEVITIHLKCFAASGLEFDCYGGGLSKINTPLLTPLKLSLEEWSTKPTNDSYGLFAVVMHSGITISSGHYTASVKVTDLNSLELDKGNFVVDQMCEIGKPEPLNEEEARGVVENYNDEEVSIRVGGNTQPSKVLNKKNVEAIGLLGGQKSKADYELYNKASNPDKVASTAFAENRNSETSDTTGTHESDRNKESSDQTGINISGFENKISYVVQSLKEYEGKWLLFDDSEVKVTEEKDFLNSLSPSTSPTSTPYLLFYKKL
# Method in brief: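 Enzyme-free wells gave the negative control, while test wells held 1nM USP1/UAF1 preincubated with compound for 15 min at room temperature. Ub-Rho at 150nM final started the reaction, and fluorescence at 480/540 nm was recorded kinetically.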
# [3] = molecular target: Peroxisome proliferator-activated receptor gamma (Homo sapiens) (UniProt P37231); assay: qHTS assay for small molecule agonists of peroxisome proliferator-activated receptor gamma signaling (AID 588536; active means well fitted curve in the direction sought with a large enough effect in the signal ratio, with a control signal flat, not every such curve was filed as active; the % refers to the signal ratio); conditions: HEK293 PPARg-UAS-bla, beta-lactamase ratio, 16 h, percent of rosiglitazone response, DMSO as zero; series mostly up to 76.7 µM
# Sequence of Peroxisome proliferator-activated receptor gamma (Homo sapiens) (P37231 whole entry, looked up): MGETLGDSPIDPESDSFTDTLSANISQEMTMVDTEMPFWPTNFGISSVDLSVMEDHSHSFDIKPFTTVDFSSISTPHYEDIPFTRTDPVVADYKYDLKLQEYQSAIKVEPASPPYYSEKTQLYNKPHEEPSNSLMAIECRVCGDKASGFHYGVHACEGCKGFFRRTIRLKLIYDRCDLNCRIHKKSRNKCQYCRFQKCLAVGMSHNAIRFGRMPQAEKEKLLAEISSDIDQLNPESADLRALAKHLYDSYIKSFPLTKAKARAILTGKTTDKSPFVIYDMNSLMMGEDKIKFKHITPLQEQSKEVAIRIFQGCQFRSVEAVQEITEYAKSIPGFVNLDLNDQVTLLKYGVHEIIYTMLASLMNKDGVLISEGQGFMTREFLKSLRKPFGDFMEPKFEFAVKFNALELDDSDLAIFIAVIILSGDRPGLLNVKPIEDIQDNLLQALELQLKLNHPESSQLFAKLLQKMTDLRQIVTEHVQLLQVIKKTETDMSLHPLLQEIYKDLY
# Method in brief: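 Test agents, titrated, stimulated HEK293 UAS-bla cells overnight (16 h, 37 C). Substrate CCF4 was then added for two hours at room temperature before fluorescence reading.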
# [4] = molecular target: Peroxisome proliferator-activated receptor gamma (Homo sapiens) (UniProt P37231); assay: qHTS assay for small molecule antagonists of peroxisome proliferator-activated receptor gamma signaling (AID 588537; active means well fitted inhibition curve with a large enough effect in the signal ratio, with a control signal flat, not every such curve was filed as active; the % refers to the signal ratio; further: potency means the concentration at half of the fitted maximal effect); conditions: HEK293 PPARg-UAS-bla, beta-lactamase ratio, antagonist mode; series mostly up to 76.8 µM
# Method in brief: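 Step one: plate 3000 HEK293 UAS-bla cells per well in medium with 1% stripped serum and hold 6-6.5 h at 37 C. Step two: add compound and 50 nM agonist for 16 h. Step three: CCF4 loading, fluorescence read.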
# [5] = molecular target: Androgen receptor (Homo sapiens) (UniProt P10275); assay: qHTS assay for small molecule agonists of androgen receptor signaling (AID 588515; active means well fitted curve in the direction sought with a large enough effect in the signal ratio, with a control signal flat; the % refers to the signal ratio); conditions: AR-UAS-bla HEK293, beta-lactamase ratio, agonist 16 h; stronger effect = higher value
# Sequence of Androgen receptor (Homo sapiens) (P10275 whole entry, looked up): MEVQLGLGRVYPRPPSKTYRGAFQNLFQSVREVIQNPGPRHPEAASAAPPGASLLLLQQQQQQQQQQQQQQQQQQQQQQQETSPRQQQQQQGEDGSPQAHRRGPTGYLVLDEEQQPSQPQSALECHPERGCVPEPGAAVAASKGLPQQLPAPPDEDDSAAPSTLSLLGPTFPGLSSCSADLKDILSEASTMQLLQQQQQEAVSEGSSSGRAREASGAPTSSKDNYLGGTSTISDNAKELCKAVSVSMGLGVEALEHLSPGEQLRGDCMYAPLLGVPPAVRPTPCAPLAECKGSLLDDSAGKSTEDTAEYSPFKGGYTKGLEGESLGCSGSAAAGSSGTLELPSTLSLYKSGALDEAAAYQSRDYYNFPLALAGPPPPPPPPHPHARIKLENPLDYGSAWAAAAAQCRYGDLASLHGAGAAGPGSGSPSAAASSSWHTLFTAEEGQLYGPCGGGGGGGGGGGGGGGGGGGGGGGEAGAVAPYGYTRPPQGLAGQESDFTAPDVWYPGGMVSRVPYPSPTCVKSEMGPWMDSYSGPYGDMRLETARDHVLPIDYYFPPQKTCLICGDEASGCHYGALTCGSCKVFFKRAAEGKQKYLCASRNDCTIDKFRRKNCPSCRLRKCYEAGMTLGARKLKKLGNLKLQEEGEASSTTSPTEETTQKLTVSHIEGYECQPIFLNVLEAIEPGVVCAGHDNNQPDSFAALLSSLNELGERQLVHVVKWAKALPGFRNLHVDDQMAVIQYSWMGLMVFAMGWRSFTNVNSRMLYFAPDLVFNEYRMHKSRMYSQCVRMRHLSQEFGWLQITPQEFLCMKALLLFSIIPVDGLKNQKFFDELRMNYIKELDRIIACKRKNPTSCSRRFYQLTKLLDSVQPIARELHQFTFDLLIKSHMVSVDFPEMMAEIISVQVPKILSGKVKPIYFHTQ
# Method in brief: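 EC50 and efficacy came from Hill fits of titrations (up to 92 uM) normalized to 30 nM R1881 as 100% and DMSO as 0%. Compound exposure was 16 h at 37 C on AR-UAS-bla HEK293 cells, with a 405/460/530 nm CCF4 fluorescence read.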
# [6] = molecular target: Androgen receptor (Homo sapiens) (UniProt P10275); assay: qHTS assay for small molecule antagonists of androgen receptor signaling (AID 588516; active means well fitted curve in the direction sought with a large enough effect in the signal ratio, with a control signal flat, not every such curve was filed as active; the % refers to the signal ratio); conditions: AR-UAS-bla HEK293, beta-lactamase ratio, antagonist mode, 16 h; series mostly up to 76.8 µM
# Method in brief: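 Compounds tested in titration against 10 nM R1881 in AR-responsive bla reporter HEK 293 cells; CCF4 fluorescence (460/530 nm) after 16 h exposure gave IC50 and efficacy.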
# [7] = molecular target: Glucocorticoid receptor (Homo sapiens) (UniProt P04150); assay: qHTS assay for small molecule antagonists of glucocorticoid receptor signaling (AID 588533; active means well fitted inhibition curve with a large enough effect in the signal ratio, with a control signal flat, not every such curve was filed as active; the % refers to the signal ratio;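 further: cells stimulated with 2 nM dexamethasone as agonist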); conditions: HeLa MMTV-bla, GRE beta-lactamase ratio, antagonist mode, 18 h; series mostly up to 76.8 µM
# Sequence of Glucocorticoid receptor (Homo sapiens) (P04150 whole entry, looked up): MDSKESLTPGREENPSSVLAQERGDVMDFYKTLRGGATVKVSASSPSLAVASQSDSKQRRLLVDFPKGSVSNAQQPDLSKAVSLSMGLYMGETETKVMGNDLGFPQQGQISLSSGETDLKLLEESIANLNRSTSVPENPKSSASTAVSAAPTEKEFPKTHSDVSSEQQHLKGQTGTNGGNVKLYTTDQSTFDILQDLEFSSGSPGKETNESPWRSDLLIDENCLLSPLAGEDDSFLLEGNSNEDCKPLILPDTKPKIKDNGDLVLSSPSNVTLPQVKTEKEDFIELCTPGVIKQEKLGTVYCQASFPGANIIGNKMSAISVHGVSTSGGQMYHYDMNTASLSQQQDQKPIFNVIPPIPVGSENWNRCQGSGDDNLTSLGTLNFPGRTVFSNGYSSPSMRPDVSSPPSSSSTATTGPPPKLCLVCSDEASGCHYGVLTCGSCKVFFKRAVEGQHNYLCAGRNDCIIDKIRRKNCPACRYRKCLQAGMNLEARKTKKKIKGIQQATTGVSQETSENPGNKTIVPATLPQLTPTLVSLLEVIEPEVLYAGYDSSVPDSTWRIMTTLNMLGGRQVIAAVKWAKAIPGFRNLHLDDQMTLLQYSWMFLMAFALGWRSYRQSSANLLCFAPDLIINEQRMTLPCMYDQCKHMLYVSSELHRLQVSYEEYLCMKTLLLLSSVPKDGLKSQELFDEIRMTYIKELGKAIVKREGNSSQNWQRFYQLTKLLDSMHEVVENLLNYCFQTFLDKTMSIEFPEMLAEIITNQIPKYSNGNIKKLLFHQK
# Method in brief: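 Antagonist-mode qHTS: compound titrations added to GRE-bla HeLa cells, then dexamethasone 2 nM final; 18 h, 37 C. CCF4 FRET fluorescence normalized to dexamethasone and DMSO; IC50 from Hill fit.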
# [8] = qHTS assay for small molecule antagonists of peroxisome proliferator-activated receptor delta signaling (AID 588535; active means well fitted inhibition curve with a large enough effect in the signal ratio, with a control signal flat, not every such curve was filed as active; the % refers to the signal ratio;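 on max response: cells co-treated with a PPAR-delta agonist as stimulator during compound exposure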); conditions: HEK293T PPARd-UAS-bla, beta-lactamase FRET ratio, 18 h; 460 nm channel
# Method in brief: (§1)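 Cells were seeded at 4000 per well in assay medium containing 2% charcoal/dextran FBS and held 5 hrs at 37 C. Compounds were then added for 18 hrs. CCF4 substrate was applied for 2 hrs at room temperature before fluorescence reading.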
# [9] = molecular target: Peroxisome proliferator-activated receptor delta (Homo sapiens) (UniProt Q03181); assay: as above; conditions: HEK293T PPARd-UAS-bla, beta-lactamase FRET ratio, 18 h; series mostly up to 76.7 µM
# Sequence of Peroxisome proliferator-activated receptor delta (Homo sapiens) (Q03181 whole entry, looked up): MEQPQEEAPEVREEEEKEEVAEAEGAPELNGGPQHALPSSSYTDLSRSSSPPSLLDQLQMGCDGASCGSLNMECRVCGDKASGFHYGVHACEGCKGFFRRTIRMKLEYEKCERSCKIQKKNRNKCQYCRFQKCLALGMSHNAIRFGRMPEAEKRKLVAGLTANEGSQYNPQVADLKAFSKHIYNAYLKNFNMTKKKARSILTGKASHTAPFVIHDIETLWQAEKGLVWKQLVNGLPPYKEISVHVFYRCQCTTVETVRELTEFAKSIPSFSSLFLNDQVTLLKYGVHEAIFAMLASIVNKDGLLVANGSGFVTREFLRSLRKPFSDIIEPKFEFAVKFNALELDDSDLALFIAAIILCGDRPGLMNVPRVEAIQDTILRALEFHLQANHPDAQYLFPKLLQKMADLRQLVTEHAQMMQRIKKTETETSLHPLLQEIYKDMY
# Method in brief: as §1
# [10] = molecular target: Estrogen receptor (Homo sapiens) (UniProt P03372); assay: qHTS assay for small molecule antagonists of estrogen receptor alpha signaling (AID 588513; active means well fitted curve in the direction sought with a large enough effect in the signal ratio, with a control signal flat, not every such curve was filed as active; the % refers to the signal ratio); conditions: ER-alpha-UAS-bla HEK293, beta-lactamase ratio, antagonist mode; series mostly up to 76.9 µM
# Sequence of Estrogen receptor (Homo sapiens) (P03372 whole entry, looked up): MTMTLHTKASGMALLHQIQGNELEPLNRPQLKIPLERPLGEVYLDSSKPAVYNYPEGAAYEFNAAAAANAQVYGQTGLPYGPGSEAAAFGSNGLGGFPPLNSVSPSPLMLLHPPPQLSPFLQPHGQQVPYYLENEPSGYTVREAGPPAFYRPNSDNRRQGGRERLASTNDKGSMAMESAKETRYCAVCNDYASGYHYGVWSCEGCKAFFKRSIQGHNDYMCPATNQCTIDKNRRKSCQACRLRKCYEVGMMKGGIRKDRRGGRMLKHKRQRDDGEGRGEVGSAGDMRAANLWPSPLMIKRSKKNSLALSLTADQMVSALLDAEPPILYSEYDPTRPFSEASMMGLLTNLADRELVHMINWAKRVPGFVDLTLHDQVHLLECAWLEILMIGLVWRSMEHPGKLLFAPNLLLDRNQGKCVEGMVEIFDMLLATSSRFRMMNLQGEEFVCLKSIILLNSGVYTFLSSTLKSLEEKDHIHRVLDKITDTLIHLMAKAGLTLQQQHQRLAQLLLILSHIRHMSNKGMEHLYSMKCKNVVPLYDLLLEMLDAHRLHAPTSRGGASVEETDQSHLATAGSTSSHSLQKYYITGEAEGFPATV
# Method in brief: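 Antagonist-mode qHTS in ER-alpha-UAS-bla HEK 293 cells: compound titration, 0.5nM estradiol for 18 h, CCF4 fluorescence, Hill-derived IC50.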
# [11] = molecular target: Estrogen receptor (Homo sapiens) (UniProt P03372); assay: qHTS assay for small molecule agonists of estrogen receptor alpha signaling (AID 588514; calls by dose curve; further: nearly all actives have a fitted effect of over 70% in size); conditions: ER-alpha-UAS-bla HEK293, beta-lactamase ratio, 18 h, percent of full estradiol response, vehicle zero; series mostly up to 76.8 µM
# Method in brief: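 Reporter-gene assay. […] controls beta-lactamase in HEK 293 GripTite cells; after 18 hrs with compound, CCF4 substrate is added for 2 hrs and fluorescence is read.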
# [12] = molecular target: Bile acid receptor (Homo sapiens) (UniProt Q96RI1); assay: qHTS assay for small molecule antagonists of farnesoid X receptor signaling (AID 588526; calls by dose curve); conditions: HEK293T FXR-UAS-bla, beta-lactamase ratio, antagonist mode; series mostly up to 76.7 µM
# Sequence of Bile acid receptor (Homo sapiens) (Q96RI1 whole entry, looked up): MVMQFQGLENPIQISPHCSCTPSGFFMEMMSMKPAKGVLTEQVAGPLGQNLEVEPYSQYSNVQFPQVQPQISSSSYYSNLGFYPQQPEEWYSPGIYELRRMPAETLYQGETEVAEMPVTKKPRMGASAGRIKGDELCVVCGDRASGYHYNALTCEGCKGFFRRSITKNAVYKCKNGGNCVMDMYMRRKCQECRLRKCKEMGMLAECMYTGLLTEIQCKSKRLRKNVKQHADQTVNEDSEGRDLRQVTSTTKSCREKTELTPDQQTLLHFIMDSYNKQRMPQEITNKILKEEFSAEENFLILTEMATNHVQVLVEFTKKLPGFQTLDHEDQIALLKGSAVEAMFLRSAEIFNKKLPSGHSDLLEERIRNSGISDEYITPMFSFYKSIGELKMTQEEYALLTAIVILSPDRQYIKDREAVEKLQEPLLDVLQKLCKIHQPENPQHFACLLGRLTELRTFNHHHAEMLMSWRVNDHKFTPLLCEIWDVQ
# Method in brief: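 Antagonist mode: titrated compounds tested against chenodeoxycholic acid stimulation (normalized to 50 uM CDCA and DMSO) in GeneBLAzer HEK293T cells for 16 h. Beta-lactamase read by CCF4 fluorescence; IC50 from Hill fits.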
compound,measurement,setting,value
COC(=O)C1=C(C)NC(C)=C(C(=O)OC(C)C)C1c1cccc2nonc12 (stereo not drawn),outcome,[1],inactive
O=C(O)c1cn(-c2ccc(F)cc2)c2cc(N3CCNCC3)c(F)cc2c1=O,Potency,[2],inactive
CC(C)(S)[C@@H](N)C(=O)O,Potency,[2],inactive
Cc1nc(Nc2ncc(C(=O)Nc3c(C)cccc3Cl)s2)cc(N2CCN(CCO)CC2)n1,Potency,[2],inactive
CCC1=C(C)CN(C(=O)NCCc2ccc(S(=O)(=O)NC(=O)NC3CCC(C)CC3)cc2)C1=O (stereo not drawn),Potency,[2],inactive
Cc1cc(=O)oc2cc(O)ccc12,Potency,[2],inactive
N[C@@H](Cc1cc(I)c(Oc2cc(I)c(O)c(I)c2)c(I)c1)C(=O)O,outcome,[3],inactive
same,Potency,[4],39.8 µM (active)
CC(=O)Nc1ccc(O)cc1,outcome,[1],inactive
CN(C)C(=O)COC(=O)Cc1ccc(OC(=O)c2ccc(N=C(N)N)cc2)cc1,Potency,[2],inactive
COc1cc(OC)c(C(=O)CCCN2CCCC2)c(OC)c1,Potency,[2],inactive
same,activation,[5],8.09% (inactive)
same,outcome,[6],inactive
same,outcome,[7],inactive
same,max response,[8],15.9%
same,outcome,[9],inactive
same,outcome,[3],inactive
same,Potency,[4],inactive
COc1ccc(C2(C#N)CCC(C(=O)O)CC2)cc1OC1CCCC1 (stereo not drawn),Potency,[2],inactive
CS(=O)(=O)OCCCCOS(C)(=O)=O,Potency,[2],inactive
same,outcome,[10],inactive
same,outcome,[11],inactive
same,max response,[8],-16.8% and 23.8% and -11.6%
same,outcome,[9],inactive
same,outcome,[3],inactive
same,Potency,[4],inactive
CNC[C@@H](O)[C@@H](O)[C@H](O)[C@H](O)CO,Potency,[2],inactive
Cn1c(NCCN(CCO)CCCc2ccc([N+](=O)[O-])cc2)cc(=O)n(C)c1=O,Potency,[2],inactive
CCC[C@@H]1C[C@@H](C(=O)N[C@@H]([C@H]2O[C@H](SC)[C@H](O)[C@@H](O)[C@H]2O)[C@@H](C)O)N(C)C1,Potency,[2],inactive
O=C(NCCO[N+](=O)[O-])c1cccnc1,Potency,[2],inactive
same,outcome,[1],inactive
CCOC(=O)C1=C(O)C(=O)N(Cc2ccccc2)C1,outcome,[1],inactive
CCOC(=O)c1c(C)n(C)c2ccc(O)cc12,Potency,[2],inactive
O=C(NC(Cc1cc(=O)[nH]c2ccccc12)C(=O)O)c1ccc(Cl)cc1 (stereo not drawn),Potency,[2],inactive
NS(=O)(=O)c1cc(C(=O)O)c(NCc2ccco2)cc1Cl,Potency,[2],inactive
same,outcome,[10],inactive
same,outcome,[11],inactive
same,max response,[8],-4.16% and 9.44%
same,outcome,[9],inactive
same,outcome,[3],inactive
same,Potency,[4],inactive
CCC(C)(Oc1ccc(C2(c3ccc(OC(C)(CC)C(=O)O)cc3)CCCCC2)cc1)C(=O)O (stereo not drawn),Potency,[2],inactive
Nc1nc(Cl)nc2c1ncn2[C@H]1C[C@H](O)[C@@H](CO)O1,Potency,[2],inactive
same,outcome,[12],inactive
same,outcome,[7],inactive
CCc1nc(N)nc(N)c1-c1ccc(Cl)cc1,Potency,[2],inactive
same,outcome,[10],inactive
same,outcome,[11],inactive
same,outcome,[7],inactive
same,max response,[8],-4.91%
same,outcome,[9],inactive
CCN(CC)CCOc1ccc(Cc2ccccc2)cc1,Potency,[2],inactive
same,outcome,[1],inactive
Cc1ccc(C)c(OCCCC(C)(C)C(=O)O)c1,Potency,[2],inactive
same,outcome,[10],inactive
same,outcome,[11],inactive
same,activation,[5],4.9% (inactive) and 2.29% (inactive)
same,outcome,[6],inactive
same,outcome,[12],inactive
same,max response,[8],34%
same,outcome,[9],inactive
COc1c2occc2cc2ccc(=O)oc12,Potency,[2],inactive
same,outcome,[1],inactive
same,outcome,[12],inactive
same,outcome,[7],inactive
same,max response,[8],59.3%
same,outcome,[9],inactive
O=c1oc2cc(O)ccc2s1,Potency,[2],inactive
